# Assay results reported in PubChem BioAssay AID1259421 (Broad Institute, 2018).
# Several values for one entry are separate records, joined by “and”; a condition that tells them apart may be missing. Equal values may be shown once. Hit rate of the full screen: of about 6,400 compounds, about 610 (9.5%) were called active. This is one part of a sample in which actives are shown more often than they occur. Rule as the data show it: active = activity change below about -70%; inconclusive = no clear call, values can overlap the other calls; inactive = above that. Some structures have more than one record in an assay (separate samples or runs), and their calls can disagree. Where a SMILES comes first, the peptide text is derived from it.
# Experiment: T. gondii ME49Luc in HeLa cells, luciferase assay, 72 h, no IFN-y (AID 1259421)
# Details: stronger effect = lower value, concentration not given here
row,SMILES,"activity change, negative = inhibition"
1,O/N=C/c1ccc(-c2ccc(O)c(F)c2)c(Cl)c1O,-85.3% (active)
2,Clc1ccc2c(N3CCN(CCCN4CCN(c5ccnc6cc(Cl)ccc56)CC4)CC3)ccnc2c1,1.21% (inactive)
3,C=C[C@@]1(C)CC(=O)[C@@]2(O)[C@](C)(O1)[C@@H](O)[C@@H](O)C1C(C)(C)CC[C@H](O)[C@@]12C (stereo not given in full),11.2% (inactive)
4,CNC(=O)c1ccc2cc([C@]3(O)CCn4cncc43)ccc2c1,9.56% (inactive)
5,Nc1nc2c(ncn2CCC(CO)CO)c(=O)[nH]1,11.1% (inactive)
6,COc1ccc2nc(S(=O)Cc3ncc(C)c(OC)c3C)[nH]c2c1 (stereo not given),29.5% (inactive) and 32.8% (inactive) and 15.1% (inactive)
7,CCCC[P+](CCCC)(CCCC)Cc1ccc(NC(=O)[C@H](Cc2ccc3ccccc3c2)NC(=NC2CCCCC2)NC2CCCCC2)cc1,27% (inactive)
8,COC(=O)C1=C(C)NC(C)=C(C(=O)OCCN2CCN(C(c3ccccc3)c3ccccc3)CC2)C1c1cccc([N+](=O)[O-])c1 (stereo not given),-60.9% (inactive) and -77.5% (active)
9,C=CC(=O)Nc1ccc(OC)cc1,7.75% (inactive)
10,O=C(NCCCl)N(CCCl)[NH2+][O-],-12% (inactive)
11,CCCC(=O)N1CCCN(c2nc(N)c3cc(OC)c(OC)cc3n2)CC1,13% (inactive)
12,C=CCn1c(=O)c2cnc(Nc3ccc(N4CCN(C)CC4)cc3)nc2n1-c1cccc(C(C)(C)O)n1,-82.2% (active)
13,CNC(=O)C1OC(n2cnc3c(NCc4cccc(I)c4)ncnc32)C(O)C1O (stereo not given),5.36% (inactive)
14,Oc1c(Br)cc(Br)c2cccnc12,-63.3% (inactive)
15,NC(=O)Nc1sc(-c2ccc(F)cc2)cc1C(N)=O,12.6% (inactive)
16,C[C@@H]1C(=O)O[C@H]2[C@H](O)C34[C@H]5C[C@@H](C(C)(C)C)[C@]36[C@@H](OC(=O)[C@@H]6O)O[C@]4(C(=O)O5)[C@@]12O (stereo not given in full),5.38% (inactive)
17,COc1ccc(Cc2cnc(N)nc2N)cc1OC,9.87% (inactive)
18,Nc1nc(NCCNc2ncc(-n3ccnc3)c(-c3ccc(Cl)cc3Cl)n2)ccc1[N+](=O)[O-],38.7% (inactive)
19,CC(=O)Nc1ccc(C(=O)O)cc1,5.72% (inactive)
20,CC(C)(C)NC(=O)[C@@H]1CC2CCCCC2CN1C[C@@H](O)[C@H](Cc1ccccc1)NC(=O)[C@H](CC(N)=O)NC(=O)c1ccc2ccccc2n1 (stereo not given in full),13.2% (inactive)
21,COc1ccc(-c2cc(=O)c3c(O)c(OC)c(O)cc3o2)cc1OC,48.9% (inactive)
22,Oc1cccc(-c2c3nc(c(-c4cccc(O)c4)c4ccc([nH]4)c(-c4cccc(O)c4)c4nc(c(-c5cccc(O)c5)c5ccc2[nH]5)C=C4)C=C3)c1,8.49% (inactive)
23,O=C1Cc2cc(Cl)ccc2N1,8.1% (inactive)

row,SMILES,"activity change, negative = inhibition"
1,CCCc1ncc(C(=O)O)s1,6.47% (inactive)
2,Cn1ccc2cc(NC(=O)Nc3cccnc3)ccc21,22.9% (inactive) and -13.9% (inactive)
3,NC(=O)c1ccc(I)c([N+](=O)[O-])c1,13.7% (inactive)
4,CCC[C@H](NC(=O)/C(C#N)=C/c1cccc(Br)n1)c1ccccc1,-77% (active)
5,CCN(CC)CCCCC1CCN(CC(=O)N2c3ccccc3C(=O)Nc3cccnc32)CC1,11.7% (inactive) and 11.5% (inactive)
6,CCCCCCCCN=c1ccn(CCCCCCCCCCn2ccc(=NCCCCCCCC)cc2)cc1,-74.7% (active)
7,Cc1cc(Nc2cc(CN3CCOCC3)c3nc(C)c(Cc4ccc(Cl)cc4F)n3n2)n[nH]1,-76.1% (active)
8,C[C@H]1CNCCCN1S(=O)(=O)c1cccc2cncc(F)c12,-2.52% (inactive)
9,CC(C)NC(=O)COc1cccc(-c2nc(Nc3ccc4[nH]ncc4c3)c3ccccc3n2)c1,-49.1% (inactive)
10,COc1cc([C@@H]2c3cc4c(cc3[C@@H](O[C@@H]3O[C@@H]5CO[C@@H](C)O[C@H]5[C@H](O)[C@H]3O)[C@H]3COC(=O)[C@H]23)OCO4)cc(OC)c1O,-10.1% (inactive) and -3.38% (inactive) and 9.65% (inactive)
11,CO[C@@H]1[C@@H](O[C@@H]2O[C@H](C)[C@@H](O[C@H]3C[C@@](C)(OC(=O)CC(C)C)[C@@H](O)[C@H](C)O3)[C@H](N(C)C)[C@H]2O)[C@@H](CC=O)C[C@@H](C)[C@@H](O)/C=C/C=C/C[C@@H](C)OC(=O)C[C@H]1OC(C)=O,-10.6% (inactive)
12,CC(C)[C@](O)(c1ccc2cc(OC(F)F)c(OC(F)F)cc2c1)c1cn[nH]n1,29.6% (inactive)
13,COc1nccc(-c2c(-c3ccc(F)cc3)ncn2C2CCC(O)CC2)n1 (stereo not given),-77.2% (active)
14,CN(CCc1ccc(Cl)c(Cl)c1)CC(O)COc1ccc(NS(C)(=O)=O)cc1 (stereo not given),-4.31% (inactive) and -8.47% (inactive)
15,NCC(=O)N[C@@H](CCC(N)=O)C(=O)O (H-Gly-Gln-OH),6.58% (inactive)
16,O=C(NCCCN1CCC2(CC1)OCc1ccccc12)[C@H]1CCCN1Cc1ccccc1,18.8% (inactive)
17,Cc1oc2nc3c(c(NC(=O)CN4CCCC4=O)c2c1C)CCCC3,1.4% (inactive)
18,O=C(O)C1[O][Sb]2([O][Sb]34[O]C(C(=O)O)C([O]3)C(C(O)CO)[O]4)[O]C(C(O)CO)C1[O]2 (stereo not given),-75.8% (active)
19,COc1cc([C@@H]2c3cc4c(cc3C(OC3O[C@@H]5COC(C)O[C@H]5[C@H](O)[C@H]3O)C3COC(=O)[C@@H]32)OCO4)cc(OC)c1O (stereo not given in full),-0.506% (inactive)
20,N[C@@H]1CCCC[C@H]1N.O=C(O)C(=O)O.[Pt],10.5% (inactive)
21,CC(=O)O[C@@H]1C[C@H]2C(C)(C)C(=O)C=C[C@]2(C)[C@H]2CC[C@@]3(C)[C@H](c4ccoc4)OC(=O)[C@H]4O[C@]43[C@@]21C,26.1% (inactive)
22,C=CCNC1=C2C[C@@H](C)C[C@H](OC)[C@H](O)[C@@H](C)/C=C(\C)[C@H](OC(N)=O)[C@@H](OC)/C=C\C=C(/C)C(=O)NC(=CC1=O)C2=O,-56% (inactive)
